Rows were chosen to be rich in hits. Some 1.9% of all compounds tested hit in one or more screens of this group.
Menin-MLL FL inh – qHTS Assay for Inhibitors Targeting the Menin-MLL Interaction in MLL Related Leukemias: Competition With Fluorescein Labeled MLL-derived Peptide. Fluorescence polarization, fluorescein-MLL peptide displacement from menin. FP activity change, % at 61.4 µM. 290,000 tested, under 10 active; active means well fitted curve in the direction sought with a large enough effect in the polarisation, not every such curve was filed as active; inconclusive means small, poorly fitted or top-dose-only effect, or effect the other way, or a change in a side signal; inactive means no such curve, though single readings can be large or run the other way; the % refers to the polarisation; further: % of control where 0% means no effect
CXXC DNA block – qHTS Fluorescence Polarization Assay for Inhibitors of MLL CXXC domain - DNA interaction. MLL-CXXC / FITC-HOXA9 DNA fluorescence polarization. AID 2662, 2010. Potency, µM (doses to about 115 µM), inactives show top-dose activity change, negative = inhibition, actives largely listed as inhibitors. Histone-lysine N-methyltransferase 2A (Homo sapiens), Q03164. 0.037% of 290,000 active; active means well fitted inhibition curve with a large enough effect in the polarisation, with a control signal flat, not every such curve was filed as active; inconclusive means small, poorly fitted or top-dose-only effect, or effect the other way, or a change in a side signal; inactive means no such curve, though single readings can be large or run the other way; the % refers to the polarisation; further: potency means the concentration at half of the fitted maximal effect
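Fluorescence polarization: 7 uM MLL-CXXC (stock) preincubated 5 min with compounds, then 50 nM fluorescein-HOX-A9 DNA (stock) added; 30 min ambient. Buffer 50 mM Tris-HCl pH 7.5, 50 mM NaCl, 1 mM DTT, 0.05% BSA.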
PINK1 modulator – A Quantitative High throughput Screen to Identify Chemical Modulators of PINK1 Expression; PINK1 immunofluorescence, high-content cytometry, 24 h; Potency, µM (doses to about 76.6 µM), without a hit: at the top dose activation (PINK1 increase), actives largely listed as activators; 0.2% of 410,000 active; active means well fitted activation curve with a large enough effect; inconclusive means small, poorly fitted or top-dose-only effect; cell line not stated here; further: potency means the concentration at half of the fitted maximal effect; % of control where 0% means no effect; nearly all actives have a fitted effect of over 65% in size
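Measures PINK1 amount and localization on or inside mitochondria by immunofluorescence. Stable cells get compounds at 5 concentrations for 24 hours before fixation and staining; CCCP controls included.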
Menin-MLL TR inh – qHTS Assay for Inhibitors Targeting the Menin-MLL Interaction in MLL Related Leukemias: Competition With Texas Red Labeled MLL-derived Mutant Peptide | 0.23% of 270,000 active | AID 1768, 2009 | Menin + Texas Red MLL mutant peptide, fluorescence polarization | Potency, µM (highest dose often 61.6 µM), without a hit: top-dose FP activity change, negative = inhibition, usual class: inhibitors | O00255; active means well fitted inhibition curve with a large enough effect in the polarisation, with a control signal flat, not every such curve was filed as active; inconclusive means small, poorly fitted or top-dose-only effect, or effect the other way, or a change in a side signal; inactive means no such curve, though single readings can be large or run the other way; the % refers to the polarisation; further: potency means the concentration at half of the fitted maximal effect; % of control where 0% means no effect
Epigenetic derep – Quantitative High-Throughput Screen for Regulators of Epigenetic Control; murine LDR cells, GFP reporter derepression, 30 h; Potency, µM (top dose mostly 53.9 µM), for inactives: top-dose GFP activation, hits mostly activators; 0.2% of 280,000 active; AID 1865, 2009; active means well fitted activation curve with a large enough effect; inconclusive means small, poorly fitted or top-dose-only effect; further: potency means the concentration at half of the fitted maximal effect; % of control where 0% means no effect; nearly all actives have a fitted effect of over 60% in size
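Murine LDR cells carrying a silenced, genomically integrated CMV-driven GFP reporter were exposed to compound for 30 hours at 37 C. After PBS washes, GFP-positive cells (20–120 um objects) were counted by laser-scanning microplate cytometry.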
ClpP mod – qHTS Assay for Activators of ClpP. purified B. subtilis ClpP, FRET peptide cleavage, 20 min. Potency, µM (doses to about 57.5 µM), for the others: at the highest dose activity change, negative = active. 1.9% of 340,000 active; active means well fitted falling curve with a large enough effect; inconclusive means small, poorly fitted or top-dose-only effect; inactive means no such curve, though single readings can be large or run the other way; further: potency means the concentration at half of the fitted maximal effect; the source files actives as falling curves though it sought activators and does not explain the sign; nearly all actives have a fitted effect of over 65% in size
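ClpP 10 microg/mL final, pH 8 Tris/KCl buffer with BSA, glycerol, Tween-20; compound pinned in; FRET-FV substrate; RT 20 min; Ex320/Em430; ΔFRET vs ADEP 5.8 microM, DMSO, no enzyme.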
The depositor's hits bear a star; ? = inconclusive; . = no result given; [ ] = dose if it differs, or a comment.

SMILES	Menin-MLL FL inh	CXXC DNA block	PINK1 modulator	Menin-MLL TR inh	Epigenetic derep	ClpP mod
COC(=O)c1ccc(CN2C[C@H](Sc3ccccn3)C[C@H]2C(=O)N(C)C)cc1	.	.	-1%	.	.	.
COc1ccccc1CN1CCCC(n2cc(C(=O)N3CCCC3)nn2)C1 (stereo unspecified)	.	.	0%	.	.	.
O=C(c1cc2cc(Cl)cc(Cl)c2oc1=O)N1CCOCC1	5	-5%	3%	6%	-5%	22µM*
COc1cc(O)ccc1-c1nc2cc(C)ccn2c1Nc1ccccc1C	.	.	2%	.	0%	4%
Cc1ccnc2ccc3ccccc3c12	.	.	.	.	.	5%
COc1ccc(-c2nc3ccc(NC(=O)CO)cc3c(=O)n2Cc2cccc(Cl)c2)cc1COc1ccc(NC(C)=O)cc1	.	.	1%	.	.	?
c1ccc2c(Nc3ccc4c(c3)OCCO4)c3c(nc2c1)CCCC3	-3	18%	40µM*	?	0%	.
O=S(=O)(NC1CC1)c1ccccc1	2	-6%	0%	8%	.	2%
CN(C)c1ccc(-c2noc(C3CCN(S(=O)(=O)c4ccc(C(=O)O)cc4)CC3)n2)cc1	.	.	-3%[38.3 µM]	.	.	-5%
CC(C)(C)Cc1c(-c2cccc(Cl)c2)nc2ccc(Br)cn12	.	.	?	.	.	-8%
CCOc1ccc(S(=O)(=O)Nc2ccccc2C(=O)NCc2ccco2)cc1	1	-7%	-2%	?	0%	25µM*
c1ccc(C(c2ccccc2)N2CCN(C(c3ccccn3)c3nnnn3C3CCCC3)CC2)cc1 (stereo unspecified)	2	-9%	0%	0%	5%	22µM*
O=C(Cc1ccc([N+](=O)[O-])cc1)NCc1ccccc1Cl	0	0%	0%	-10%	-1%	11µM*
CN(C)c1cccc(C(=O)n2cc(C(=O)c3cc(F)ccc3O)cn2)c1	4	8%	1%	7%	4%	48%
C=C1CCC(O)C/C1=C/C=C1\CCC[C@]2(C)[C@@H]([C@H](C)/C=C/[C@H](C)C(C)C)CC[C@@H]12 (stereo partly specified)	6	-2%	.	0%	.	.
O=C(NCc1ccco1)Nc1ccccc1Cl	6	12%	0%	2%	0%	1%
N#Cc1cc2cc3c(cc2nc1N1CCOCC1)OCO3	0	-8%	-1%	1%	-1%	32µM*
CC(C)Cn1c(N)c(C(=O)COC(=O)c2cc(-c3ccccc3)nc3ccccc23)c(=O)n(C)c1=O	-2	5%	2%	-9%	0%	-6%
COCc1cc(C)nc(OCC(=O)N/N=C/c2cccc(OC)c2)c1C#N	2	-7%	0%	2%	0%	28µM*
O=C(NCc1ccccc1)c1ccc(CN(c2ccccn2)S(=O)(=O)c2ccccc2)cc1	-1	-9%	-1%	-25%	0%	20µM*
COCCn1c(-c2ccc(SC)cc2)nc2c1c(=O)[nH]c(=O)n2CC(C)C	1	11%	2%	?	.	.
FC(F)(F)c1cc(-c2ccco2)nc2ncnn12	2	0%	1%	2%	0%	28µM*
Cc1ccc(N2C(=O)N(CC(=O)Nc3ccccc3C(F)(F)F)C(=O)C2C)cc1 (stereo unspecified)	.	.	0%	.	.	16µM*
c1ccc(N2CCN(c3nc(NCc4ccco4)c4ccccc4n3)CC2)cc1	0	?	?	21%	0%	?
COC(=O)c1cccc(NC(=S)N2CCN(C)CC2)c1	9	1%	0%	2%	.	13µM*
SMILES	Menin-MLL FL inh	CXXC DNA block	PINK1 modulator	Menin-MLL TR inh	Epigenetic derep	ClpP mod
CC[N+](CC)(CC)c1ccc(/C=C/c2ccc3ccccc3n2)cc1	.	.	?	.	.	-2%
O=C(NC(=S)Nc1ccccc1N1CCN(C(=O)c2ccccc2)CC1)c1ccccc1F	.	5%	0%	.	.	32µM*
O=C(CCN1Cc2ccccc2OC(c2ccccc2F)C1)N1CCC(N2CCCC(O)C2)CC1 (stereo unspecified)	.	.	6%	.	.	.
CC(C)c1[nH]c(=O)c(C#N)c2c1COC(C)(C)C2	1	2%	4%[38.3 µM]	5%	2%	32µM*
COc1ccc(CN2CCOc3ccc(CN4CCC(O)CC4)cc3C2)c(OC)c1OC	.	.	-1%	.	.	.
O=C(CSc1nc(-c2cccs2)cc(C(F)(F)F)n1)NCc1ccccc1	6	4%	11%[38.3 µM]	5%	-1%	35µM*
S=c1[nH]nc(Cc2cccc3ccccc23)o1	8	-1%	-2%	6%	1%	28µM*
Cn1c(CCN2CCOCC2)nc2cc(NS(=O)(=O)c3ccccc3)ccc21	-1	12%	3%	.	-1%	.
COc1cc(N2CCCC2)c(OC)cc1/C=C(/C#N)c1cccc(F)c1	?	-9%	17%	-15%	3.2µM*	1%
O=C(Nc1ccc2ccccc2c1)c1cn(-c2ccccc2)nc1-c1cccs1	.	25%	5%[38.3 µM]	.	0%	32µM*
COCCCNC(=O)c1cc2c(-c3cccc(OC)c3)nn(C)c2s1	0	17%	6%	-29%	0%	4%
C/C(=N\NC(N)=O)c1c(F)cccc1F	1	3%	-2%	.	1%	32µM*
CCCCN1C(=O)/C(=C/C=C2\SCCN2C)SC1=S	?	?	10%	?	18µM*	.
COc1ccc(NC(=O)NCc2cccnc2)c(OC)c1	.	-3%	-1%	.	.	-1%
CCCCc1[nH]c(=O)c(C#N)c2c1CCCC2	7	0%	1%[38.3 µM]	-4%	-1%	25µM*
Cc1cccc(C(=O)NNC(=O)c2cc3cc4ccccc4nc3s2)c1	-2	-1%	4%	-11%	1%	22µM*
CC(=O)c1c(O)c2ccccc2n(C)c1=O	-2	-4%	3%	18%	2%	1%
COc1ccc(-c2nc3ccccc3o2)cc1NC(=O)c1ccc(-c2ccc(Br)cc2)o1	.	.	2%	.	-1%	-19%
Clc1ccc(-n2cccc2CN2CCOc3ccc(CN4CCOCC4)cc3C2)nc1	.	.	0%	.	.	.
CC(=O)N1CC=C2C(C#N)=C(N)C(C#N)(C#N)[C@H](c3ccoc3)[C@H]2C1	?	-8%	4%[38.3 µM]	-3%	-1%	-5%
